KB-3-1 tox: KB-3-1 parental cell cytotoxicity. KB-3-1 viability, CellTiter-Glo ATP luminescence, 72 h. Potency, µM (doses to about 46.1 µM), hits mostly cytotoxic. 400,000 compounds, 1.4% hits; further: on the % scale 0 is the no-effect control and ±100 the full control effect; nearly all actives have a fitted effect of over 60% in size
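72 h, 37 °C compound treatment of KB-3-1 parental cells; CellTiter-Glo added, 10 min, luminescence read. Data corrected against DMSO-only plates and normalized before curve fitting.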
MCF10A rereplic: DNA re-replication induction in MCF 10a cells | MCF 10A DNA re-replication, Hoechst nuclear intensity, 48 h | Potency, µM (highest dose often 46.1 µM), for the others: at the highest dose activity, positive = re-replication, most hits filed as activators | 350,000 compounds, 2.9% hits; further: % of control where 0% means no effect; nearly all actives have a fitted effect of over 50% in size
SW480 rerep: inducers of DNA re-replication in SW480 colon cancer cells; SW480 DNA re-replication, Hoechst DNA content imaging, 48 h; Potency, µM (top dose mostly 46.1 µM), without a hit: at the highest dose re-replication activation, usual class: activators; 340,000 compounds, 1.8% hits; AID 624297; further: % of control where 0% means no effect; nearly all actives have a fitted effect of over 55% in size
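Image-based read-out: total Hoechst fluorescence of nuclei (405 nm excitation, 500-530 nm emission), with hits raising the fraction of high-intensity nuclei. SW480 colon cells incubated 48 hr with compounds at 37 C.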
KB-V1 MDR tox: KB-V1 MDR subline cytotoxicity; 400,000 compounds, 3.4% hits; KB-V1 MDR cells viability, CellTiter-Glo, 72 h; Potency, µM (series often up to 46.1 µM), most hits filed as cytotoxic; further: on the % scale 0 is the no-effect control and ±100 the full control effect; nearly all actives have a fitted effect of over 60% in size
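Cells of the MDR subline KB-V1 are plated, dosed with compound at multiple concentrations, and incubated 72 h at 37 degrees C; CellTiter-Glo is then added and luminescence read after 10 min.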
RORg inh: ROR gamma (mouse) transcription inhibition. P51450. Drosophila S2 Gal4-RORgamma UAS-luciferase reporter, 20 h. Potency, µM (series often up to 53.6 µM), inactives show at the highest dose activity change, negative = inhibition, most hits filed as inhibitors. 310,000 compounds, 5.4% hits. AID 2551; further: on the % scale 0 is the no-effect control and ±100 the full control effect; nearly all actives have a fitted effect of over 60% in size
Target sequence (P51450 whole entry, looked up, the tested form may be a part): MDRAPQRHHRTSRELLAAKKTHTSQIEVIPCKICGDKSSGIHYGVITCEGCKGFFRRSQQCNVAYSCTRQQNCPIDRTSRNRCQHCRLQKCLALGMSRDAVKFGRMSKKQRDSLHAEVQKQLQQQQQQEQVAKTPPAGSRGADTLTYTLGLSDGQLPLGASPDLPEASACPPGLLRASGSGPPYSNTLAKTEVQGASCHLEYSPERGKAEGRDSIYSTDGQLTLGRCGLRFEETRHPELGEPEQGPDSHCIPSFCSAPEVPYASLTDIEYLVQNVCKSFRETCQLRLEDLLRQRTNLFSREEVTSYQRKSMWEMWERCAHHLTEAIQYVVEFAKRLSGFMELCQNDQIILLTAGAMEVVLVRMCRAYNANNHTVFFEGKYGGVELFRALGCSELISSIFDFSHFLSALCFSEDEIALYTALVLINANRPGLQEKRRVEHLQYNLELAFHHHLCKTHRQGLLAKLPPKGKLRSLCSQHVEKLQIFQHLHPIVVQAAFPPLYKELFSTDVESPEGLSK
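Luciferase reporter read in Schneider cells carrying Gal4-RORγ (mouse) and UAS-Photinus luciferase; cells given compound 1 h before 700 uM copper sulfate induction, then incubated 20 h at ambient temperature.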
VP16 counter: Gal4-VP16 reporter inhibition counter-screen | 310,000 compounds, 3.5% hits | Drosophila S2 Gal4-VP16 UAS-luciferase, luminescence, 20 h | Potency, µM (series often up to 53.6 µM), inactives show at the top dose activity, negative = inhibition, most hits filed as inhibitors | AID 2546;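 further: Gal4-VP16 expression switched on by copper sulfate through the metallothionein promoter; on the % scale 0 is the no-effect control and ±100 the full control effect; nearly all actives have a fitted effect of over 50% in size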
Starred values were filed as active, the others as inactive; i = inactive; ? = inconclusive; · = no result given; [ ] = remark or other dose. Rows were chosen to be rich in hits. Some 10% of all compounds tested hit in one or more screens of this group. The call rests on the fitted dose curve; in most records, active means well fitted curve in the direction sought with a large enough effect; inconclusive means small, poorly fitted or top-dose-only effect, or another doubt; inactive means no such curve, though single readings can be large; an effect the other way counts as inactive or inconclusive. Potency means the concentration at half of the fitted maximal effect.

SMILES	KB-3-1 tox	MCF10A rereplic	SW480 rerep	KB-V1 MDR tox	RORg inh	VP16 counter
CC1Cc2cc(/C=C3/SC(N4CCC(C(N)=O)CC4)=NC3=O)ccc2O1 (centres undefined)	?	-13%	13µM*	i	17%	-15%
Oc1ccc(N2CCN(C(c3ccc(Cl)cc3)c3nnnn3Cc3ccc(F)cc3)CC2)cc1 (centres undefined)	?	·	·	i	·	·
CN(C(=O)c1ccco1)c1nc(CC(=O)Nc2ccccc2)cs1	i	30%	-4%	i	?	?
COc1ccccc1/C=C/C=N/n1c(-c2ccc(F)cc2)n[nH]c1=S	?	11%	-2%	?	2µM*	-8%
CN(C(=S)Nc1ccc(SC(F)F)cc1)C(c1ccccc1)c1ccccc1	i	?	1%	i	?	?
Cc1nn(C)c(C(=O)NC(=S)Nc2ccccc2O)c1Cl	i	15%	-12%	i	2µM*	3.2µM*
Cc1ccccc1C(=O)NC1(C(F)(F)F)N=C(c2ccccc2)N(C2CCCCC2)C1=O (centres undefined)	i	·	·	i	·	·
COc1ccc(C2NC(=O)c3sc4nc(C)c(C(C)=O)c(-c5ccc(Cl)cc5)c4c3N2)cc1 (centres undefined)	i	16µM*	?	i	-33%	-20%
CSc1nc(N(CCO)CCO)c2sc3nc(-c4ccco4)c4c(c3c2n1)CCC4	i	15µM*	?	i	0%[0.365 µM]	·
CCc1ccccc1NC(=O)Nc1nnc(N2CCCC2)s1	i	·	·	i	·	·
COc1cccc(CS(=O)(=O)c2nnnn2-c2ccc(F)cc2Br)c1	·	·	·	·	-1%	5%
CNc1nc(N)c([N+](=O)[O-])c(Nc2cccc(Cl)c2)n1	i	-2%	4%	i	28%	7%
O=C(N=Nc1c(O)n(Cc2ccccc2)c2ccccc12)c1cc2ccccc2cc1O	?	10µM*	?	?	?	-46%
CCC(=NCCc1c(C)[nH]c2ccccc12)C1=C(O)CC(c2ccccc2)CC1=O (centres undefined)	4.6µM*	4.1µM*	10µM*	3.7µM*	41%	-6%
COc1ccc(-c2cc3cccc(OC)c3oc2=O)cc1	i	1%	-1%	i	10µM*	?
COc1ccc(NC(=O)CN(c2ccc([N+](=O)[O-])cc2)S(=O)(=O)c2ccccc2)cc1	i	?	?	16µM*	-9%	-7%
CCN(CC)CCP(=O)(c1ccccc1)c1ccccc1	i	9.2µM*	?	i	-23%	-3%
CCNC(=S)NC1CC2CCC(C1)N2Cc1ccccc1 (centres undefined)	i	-5%	0%	i	4%	8%
Oc1ccc(/C=N/N2CCN(C3c4ccccc4-c4ccccc43)CC2)c(O)c1	i	6.5µM*	?	i	5%	-20%
COc1ccc(NC(=O)N2CC[C@@]3(CCCN(C(=O)c4cccn4C)C3)C2)cc1	·	·	·	·	8%	-7%
N#CC1=C(S)N(c2ccccc2)C(c2cccs2)NC1=O (centres undefined)	i	-6%	-6%	i	-11%	-7%
O=[N+]([O-])c1ccc(/C=N/NS(=O)(=O)c2ccc(Cl)cc2)o1	i	28%	?	?	-15%	?
Cc1ccc(S(=O)(=O)NCc2ccncc2)cc1	?	?	?	i	-15%	7.9µM*
COc1ccc(-c2cc(C)no2)cc1S(=O)(=O)N1CCCCC1	i	-4%	3%	i	-11%	-2%
COCCn1c(SCC(=O)N2CC(=O)Nc3ccccc32)nc2ccccc2c1=O	i	8%	?	i	26%	2%
S=c1nc(C2CC2)n(-c2ccccc2)[nH]1	i	0%	-6%	i	7.9µM*	?
Cc1cc(Sc2ncnc(N)c2[N+](=O)[O-])ncn1	4.6µM*	2.9µM*	?	?	3.5µM*	4.5µM*
COc1cc(-c2cc3nc4ccccc4n3c(N)c2C#N)cc(OC)c1OC	i	?	?	?	-6%	-7%

From PubChem
